The first experiment can be described thus: blockers of cytochrome c efflux from mitochondria – biochemical, purified mitochondria (AID 1603).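 Also: mouse liver mitochondria challenged with calcium chloride; signal normalized to the plate average as 100%.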 Conditions: stronger effect = lower value.
Consider `CCOC(=O)[C@H](CCc1ccccc1)N[C@@H](C)C(=O)N1CCC[C@H]1C(=O)O`, for which the cytochrome c release ratio was determined as 1.13.

Consider `Cc1c(NC(=O)c2cccnc2)c(=O)n(-c2ccccc2)n1C`, for which the cytochrome c release ratio was 0.9.

Turning to `NS(=O)(=O)c1cc(C(=O)O)c(NCc2ccco2)cc1Cl`, the cytochrome c release ratio turned out to be 0.82.

As for `CCCC(C(=O)OCCN(CC)CC)(c1ccccc1)c1ccccc1`, the cytochrome c release ratio is 2.6.

`O=C(O)c1ccccc1Nc1cccc(C(F)(F)F)c1`: the cytochrome c release ratio came to 1.3.

For `C[C@](N)(Cc1ccc(O)c(O)c1)C(=O)O`, the cytochrome c release ratio was determined as 1.01.

For the molecule `Cc1cc(N)c2ccccc2[n+]1CCCCCCCCCC[n+]1c(C)cc(N)c2ccccc21`, the cytochrome c release ratio stood at 6.78.

For `NS(=O)(=O)c1cc2c(cc1Cl)NC(C(Cl)Cl)NS2(=O)=O` (centres undefined), the cytochrome c release ratio turned out to be 1.13.

As to `Cc1ccnc(NS(=O)(=O)c2ccc(N)cc2)n1`, the cytochrome c release ratio is 0.88.

On to `Nc1ccc(S(=O)(=O)NC(=O)c2ccccc2)cc1`, for which the cytochrome c release ratio was 0.95.

In the case of `Cc1c(N(C)CS(=O)(=O)O)c(=O)n(-c2ccccc2)n1C`, the cytochrome c release ratio came out at 0.55.

Consider `CCCOc1ccccc1-c1nc2n[nH]nc2c(=O)[nH]1`, for which the cytochrome c release ratio is 0.54.

Take `CC(=O)NO`: the cytochrome c release ratio was determined as 0.77.

Another experiment can be described thus: polyglutamine aggregate formation blockers (AID 1604). Conditions: polyglutamine-induced protein aggregation inhibition assay; stronger effect = higher value; tested at 2.5 µM.
Regarding `CN1CCN(CCCN2c3ccccc3Sc3ccc(Cl)cc32)CC1`, the inhibition of aggregation was 74.6%.

In the case of `CC(C(=O)O)c1ccc(C(=O)c2cccs2)cc1` (centres undefined), the inhibition of aggregation came out at 91.6%.

Turning to `Nc1c(Br)cc(Br)cc1CNC1CCC(O)CC1` (centres undefined), the inhibition of aggregation was found to be 54.5%.

Consider `COc1cnc(NS(=O)(=O)c2ccc(N)cc2)nc1`, for which the inhibition of aggregation came out at 77.5%.

In the case of `CC(C)(Oc1ccc(CCNC(=O)c2ccc(Cl)cc2)cc1)C(=O)O`, the inhibition of aggregation came out at 61%.

Consider `CO[C@]12C[C@@H](COC(=O)c3cncc(Br)c3)CN(C)[C@@H]1Cc1cn(C)c3cccc2c13`, for which the inhibition of aggregation worked out at 65.4%.

For the molecule `CN1Cc2c(N)cccc2C(c2ccccc2)C1` (centres undefined), the inhibition of aggregation is 75%.

For `CC(Cc1cccc(C(F)(F)F)c1)NCCOC(=O)c1ccccc1` (centres undefined), the inhibition of aggregation turned out to be 40.9%.

`CCN(CC)CCNC(=O)c1cc(Br)c(N)cc1OC`: the inhibition of aggregation was determined as 24.2%.

Take `COc1ccc(CN(CCN(C)C)c2ccccn2)cc1`: the inhibition of aggregation is 12.7%.

On to `CCN(CC)C(=O)N1CCN(C)CC1`, for which the inhibition of aggregation is 85.9%.

Consider `Cc1ncc([N+](=O)[O-])n1CCO`, for which the inhibition of aggregation came to 58.7%.

As to `CCCCOc1ccc(OCCCN2CCOCC2)cc1`, the inhibition of aggregation was 65%.

In the case of `O=C(O)CCC(=O)Nc1ccc(S(=O)(=O)Nc2nccs2)cc1`, the inhibition of aggregation was determined as 100%.

As to `Cc1ccccc1N1C(=O)c2cc(S(N)(=O)=O)c(Cl)cc2NC1C` (centres undefined), the inhibition of aggregation is 4.55%.

As for `Cc1ccc(C(=O)c2ccc(CC(=O)O)n2C)cc1`, the inhibition of aggregation is 23.8%.

On to `Cc1ccccc1OCC(O)CO` (centres undefined), for which the inhibition of aggregation worked out at 70.4%.

As for `O=C(Cn1ccnc1[N+](=O)[O-])NCCO`, the inhibition of aggregation amounted to 62.1%.

As for `CC1(C)OC(=O)NC1=O`, the inhibition of aggregation was determined as 33.3%.

Consider `COc1ccc(NS(=O)(=O)c2ccc(N)cc2)nn1`, for which the inhibition of aggregation was -3.03%.

On to `C=CCc1ccccc1OCC(O)CNC(C)C` (centres undefined), for which the inhibition of aggregation was 14.3%.

In the case of `Cc1cc(C(C)(C)C)c(O)c(C)c1CC1=NCCN1`, the inhibition of aggregation was 6.98%.

In the case of `CCn1cc(C(=O)O)c(=O)c2cnc(N3CCCC3)nc21`, the inhibition of aggregation worked out at 85.9%.

On to `CCOC(=O)[C@H](CCc1ccccc1)N[C@@H](C)C(=O)N1CCC[C@H]1C(=O)O`, for which the inhibition of aggregation was determined as 72.2%.

Turning to `Cc1c(NC(=O)c2cccnc2)c(=O)n(-c2ccccc2)n1C`, the inhibition of aggregation was found to be 85.9%.

`NS(=O)(=O)c1cc(C(=O)O)c(NCc2ccco2)cc1Cl`: the inhibition of aggregation is 3.24%.

As for `CCCC(C(=O)OCCN(CC)CC)(c1ccccc1)c1ccccc1`, the inhibition of aggregation was found to be 77%.

Turning to `O=C(O)c1ccccc1Nc1cccc(C(F)(F)F)c1`, the inhibition of aggregation is 73.1%.

Regarding `C[C@](N)(Cc1ccc(O)c(O)c1)C(=O)O`, the inhibition of aggregation stood at 31.7%.

With `Cc1cc(N)c2ccccc2[n+]1CCCCCCCCCC[n+]1c(C)cc(N)c2ccccc21`, the inhibition of aggregation came to 43.1%.

As to `NS(=O)(=O)c1cc2c(cc1Cl)NC(C(Cl)Cl)NS2(=O)=O` (centres undefined), the inhibition of aggregation was found to be 79.6%.

Regarding `Cc1ccnc(NS(=O)(=O)c2ccc(N)cc2)n1`, the inhibition of aggregation came out at 38%.

For `Nc1ccc(S(=O)(=O)NC(=O)c2ccccc2)cc1`, the inhibition of aggregation was 47.9%.

As for `Cc1c(N(C)CS(=O)(=O)O)c(=O)n(-c2ccccc2)n1C`, the inhibition of aggregation is 94.4%.

Consider `CCCOc1ccccc1-c1nc2n[nH]nc2c(=O)[nH]1`, for which the inhibition of aggregation amounted to 18.4%.

For the molecule `CC(=O)NO`, the inhibition of aggregation came out at 58.3%.

Source of the values: PubChem BioAssay.
